The values that follow come from PubChem BioAssay (EPA / NIEHS).

Assay [1] in a line: BSK_3C_VCAM1: BioMAP Diversity Plus: 3C Assay for Vascular cell adhesion molecule 1 (VCAM1) Biomarker Activity (AID 2282999). Conditions: BioMAP 3C HUVEC, VCAM1 ELISA, cytokine-stimulated; actives raise or lower the signal. The method in brief:
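Human umbilical vein endothelial cells were dosed with compound for 24 h, after which cell-surface VCAM-1 was quantified by ELISA. Bidirectional curve fitting used DMSO as negative control and activity baseline.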
(In general: An ELISA detects its analyte on a solid surface through an enzyme-linked reagent.)

The nature of assay [2]: BSK_4H_Eotaxin3: BioMAP Diversity Plus: 4H Assay for Eotaxin 3 Biomarker Activity (AID 2283000).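 For outcome: CCL26 protein level quantified by ELISA in parallel with SRB cytotoxicity check.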 Conditions: primary human endothelial cells (HUVEC); actives raise or lower the signal. The method in brief:
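Endothelial primary cells (human umbilical vein) exposed to compound for 24 h. ELISA detection of Eotaxin-3.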

Read-out in assay [3]: Intercellular Adhesion Molecule 1 (ICAM1), ICAM1 (gene 3383)
Kind of assay: BSK_3C_ICAM1: BioMAP Diversity Plus: 3C Assay for Intercellular Adhesion Molecule 1 (ICAM1) Biomarker Activity (AID 2283003). Conditions: primary human endothelial cells (HUVEC); actives raise or lower the signal. The method in brief: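 ICAM-1 levels measured by ELISA after HUVEC cultures in the 3C system had been dosed for 24 h. Gain or loss of signal relative to DMSO was fitted in both directions.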

Assay [4] deals with human Retinoic Acid Receptor beta (RARb), RARB (gene 5915) (UniProt P10826). Kind of assay: ATG_RARb_TRANS: Attagene TRANS-FACTORIAL HepG2 Assay for human Retinoic Acid Receptor beta (AID 2283004; active = hit-call score of the fitted dose curve at least 0.9, where 1 is the maximum). The method in brief:
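HepG2, transient MRTU transfection, NR–Gal4 chimera, 24 h treatment; RT-PCR plus CE fluorescence detection of reporter mRNA; gain of signal vs DMSO.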

Assay [5] concerns the target Retinoic acid receptor alpha (Homo sapiens) (UniProt P10276). Put plainly: ATG_RARa_TRANS: Attagene TRANS-FACTORIAL HepG2 Assay for human Retinoic Acid Receptor alpha (RARa) (AID 2283005; active = hit-call score of the fitted dose curve at least 0.9, where 1 is the maximum;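 for AC50: potency for increased reporter signal meaning RARa activation over DMSO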). The method, boiled down:
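HepG2 cells transiently transfected with multiple reporter units expressing chimeric RARα-GAL4 fusion, with GAL4-UAS-driven reporters. After 24 h compound exposure, reporter mRNA induction quantified by RT-PCR and capillary electrophoresis with fluorescent labeling; gain-of-signal fitted relative to DMSO control.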

Assay [6] can be described thus: BSK_3C_Proliferation: Cell Proliferation Assessment in the BioMAP Diversity Plus: 3C Assay (AID 2283006).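 For AC50: potency may reflect either rise or fall in cell number versus DMSO.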 Conditions: primary human endothelial cells (HUVEC). The method, boiled down:
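Read-out is total protein by SRB absorbance at 560 nm, taken as a proxy for relative cell number. Primary human umbilical vein endothelium cultured below confluence was dosed for 48 h, TCA-fixed and SRB-stained; curves were fitted bidirectionally versus DMSO.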

Assay [7] concerns the target Peroxisome proliferator-activated receptor gamma (Homo sapiens) (UniProt P37231). Put plainly: ATG_PPARg_TRANS: Attagene TRANS-FACTORIAL HepG2 Assay for human Peroxisome Proliferator-activated Receptor-gamma (PPARg) (AID 2283007; active = hit-call score of the fitted dose curve at least 0.9, where 1 is the maximum). The method, boiled down:
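Human hepatoma HepG2, transient MRTU transfection, 24 h treatment. mRNA reporter signal by RT-PCR plus capillary electrophoresis, fluorescence detection; fitted for increase over DMSO negative control.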

Assay [8] concerns the target Nuclear receptor subfamily 1 group I member 2 (Homo sapiens) (UniProt O75469). Put plainly: ATG_PXR_TRANS: Attagene TRANS-FACTORIAL HepG2 Assay for human Pregnane X Receptor (PXR) (AID 2283008; active = hit-call score of the fitted dose curve at least 0.9, where 1 is the maximum). The method in brief:
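Measures mRNA induction of a GAL4-UAS-driven reporter in human HepG2 cells transiently expressing PXR fused to Gal4, following 24 h treatment. DMSO served as negative control and baseline.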

In assay [9] the target is human Retinoic Acid Receptor gamma (RARg), RARG (gene 5916) (UniProt P13631). Put plainly: ATG_RARg_TRANS: Attagene TRANS-FACTORIAL HepG2 Assay for human Retinoic Acid Receptor gamma (RARg) (AID 2283009; active = hit-call score of the fitted dose curve at least 0.9, where 1 is the maximum). The method in brief:
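Transient transfection of HepG2 with multi-reporter constructs, then 24 h chemical treatment. Total RNA isolated, reverse-transcribed, PCR-amplified, fluorescently labelled and resolved by capillary electrophoresis; activity scored as mRNA induction versus DMSO.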

The target in assay [10] is Retinoic acid receptor RXR-alpha (Homo sapiens) (UniProt P19793). Kind of assay: ATG_RXRa_TRANS: Attagene TRANS-FACTORIAL HepG2 Assay for human Retinoid X Receptor alpha (RXRa) (AID 2283012; active = hit-call score of the fitted dose curve at least 0.9, where 1 is the maximum). The method, boiled down: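 Transient transfection of human HepG2 with multiple GAL4-UAS reporter constructs; 24 h compound exposure; total RNA isolated, reverse-transcribed, PCR-amplified, 6-FAM labelled, HpaI-cut, resolved by capillary electrophoresis. Positive-direction fit versus DMSO.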

In assay [11] the target is human Retinoid X Receptor beta (RXRb), RXRB (gene 6257) (UniProt P28702). Kind of assay: ATG_RXRb_TRANS: Attagene TRANS-FACTORIAL HepG2 Assay for human Retinoid X Receptor beta (RXRb) (AID 2283013; active = hit-call score of the fitted dose curve at least 0.9, where 1 is the maximum). The method in brief:
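Transfect HepG2 with GAL4-UAS multi-reporter constructs (chimeric NR-Gal4, TRANS format); dose compound 24 h; isolate RNA, RT-PCR, FAM primer extension, HpaI digest; quantify by capillary electrophoresis; positive direction vs DMSO.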

Read-out in assay [12]: E-selectin (Homo sapiens) (UniProt P16581)
Put plainly: BSK_3C_Eselectin: BioMAP Diversity Plus: 3C Assay for Eselectin Biomarker Activity (AID 2283015).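 For outcome: cell surface E-selectin protein quantified by ELISA 24 h after dosing.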 Conditions: primary human endothelial cells (HUVEC); actives raise or lower the signal. The method in brief:
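Human vascular endothelium from umbilical vein is exposed to test chemicals for 24 h. E-selectin levels are read by ELISA and compared with DMSO controls.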

Read-out in assay [13]: Interleukin-1 alpha (IL1a), IL1A (gene 3552)
Kind of assay: BSK_BE3C_IL1a: BioMAP Diversity Plus: BE3C Assay for Interleukin-1 alpha (IL1a) Biomarker Activity (AID 2283016). Conditions: primary human bronchial epithelial cells; actives raise or lower the signal. The method in brief: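 BE3C primary human bronchial epithelium; cpd 24 h; IL-1a by ELISA; bidirectional fit vs DMSO; parallel SRB (0.1% SRB, 10% TCA fix, 560 nm) for cytotoxicity.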

Read-out in assay [14]: Monocyte Chemoattractant Protein-1 (MCP1), CCL2 (gene 6347)
Kind of assay: BSK_3C_MCP1: BioMAP Diversity Plus: 3C Assay for Monocyte Chemoattractant Protein-1 (MCP1) Biomarker Activity (AID 2283017). Conditions: primary human endothelial cells (HUVEC); actives raise or lower the signal. The method in brief:
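Endothelial cells from human umbilical vein are dosed with chemical, cultured 24 h, then assayed for MCP-1 by ELISA; both increases and decreases are modelled against DMSO controls.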

Read-out in assay [15]: Monocyte Chemoattractant Protein-1 (MCP1), CCL2 (gene 6347)
Kind of assay: BSK_4H_MCP1: BioMAP Diversity Plus: 4H Assay for Monocyte Chemoattractant Protein-1 (MCP1) Biomarker Activity (AID 2283018). Conditions: primary human endothelial cells (HUVEC); actives raise or lower the signal. The method, boiled down: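 ELISA read-out of MCP-1 from human vascular endothelial primary cells taken at 24 hours after compound exposure. Activity was fitted in both directions relative to DMSO, which served as negative control.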

Read-out in assay [16]: Human Leukocyte Antigen - DR isotype (HLADR), HLA-DRA (gene 3122)
Kind of assay: BSK_3C_HLADR: BioMAP Diversity Plus: 3C Assay for Human Leukocyte Antigen - DR isotype (HLADR) Biomarker Activity (AID 2283019).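 For outcome: ELISA of cell-surface HLA-DR on HUVEC 24 h after dosing.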 Conditions: primary human endothelial cells (HUVEC); actives raise or lower the signal. The method, boiled down:
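Endothelial cells from human umbilical vein are treated with test chemical; after 24 h, HLA-DR levels are measured by ELISA. Data are fitted in both directions using DMSO as the baseline.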

Assay [17] concerns the target human RAR-related Orphan Receptor gamma (RORg), RORC (gene 6097) (UniProt P51449). Put plainly: ATG_RORg_TRANS: Attagene TRANS-FACTORIAL HepG2 Assay for human RAR-related Orphan Receptor gamma (RORg) (AID 2283011; active = hit-call score of the fitted dose curve at least 0.9, where 1 is the maximum). The method, boiled down: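 Activity is scored as increase in GAL4-UAS reporter mRNA over DMSO, detected by fluorescent RT-PCR and capillary electrophoresis in HepG2 cells transiently expressing a RORg-Gal4 chimera, 24 h after dosing.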

The target in assay [18] is human Thyroid Receptor alpha (THRa1), THRA (gene 7067) (UniProt P10827). Kind of assay: ATG_THRa1_TRANS: Attagene TRANS-FACTORIAL HepG2 Assay for human Thyroid Receptor alpha (THRa1) (AID 2283014; active = hit-call score of the fitted dose curve at least 0.9, where 1 is the maximum). The method, boiled down:
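First, HepG2 cells receive multiple GAL4-UAS reporter units and the chimeric receptor. They are then dosed for 24 h, after which RNA is reverse-transcribed, amplified, labelled, HpaI-cut and sized by capillary electrophoresis; gain relative to DMSO is scored.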

For assay [19], the target named is human Peroxisome Proliferator-activated Receptor delta (PPARd), PPARD (gene 5467) (UniProt Q03181). Kind of assay: ATG_PPARd_TRANS: Attagene TRANS-FACTORIAL HepG2 Assay for human Peroxisome Proliferator-activated Receptor delta (PPARd) (AID 2283002; active = hit-call score of the fitted dose curve at least 0.9, where 1 is the maximum). The method, boiled down: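 Multiplexed trans-activation format: HepG2 liver cells expressing exogenous NR-Gal4 chimeras and GAL4-UAS reporters were exposed for 24 h. Reporter mRNA was detected by RT-PCR with capillary electrophoresis fluorescence; activity fitted as gain of signal relative to DMSO.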

Results filed as inconclusive are left out. The source made the active and inactive calls. Rule for the calls, unless noted: active = hit-call score of the fitted dose curve at least 0.9, where 1 is the maximum; inactive = score below 0.9.

E-selectin (Homo sapiens), sequence (P16581 whole entry, looked up): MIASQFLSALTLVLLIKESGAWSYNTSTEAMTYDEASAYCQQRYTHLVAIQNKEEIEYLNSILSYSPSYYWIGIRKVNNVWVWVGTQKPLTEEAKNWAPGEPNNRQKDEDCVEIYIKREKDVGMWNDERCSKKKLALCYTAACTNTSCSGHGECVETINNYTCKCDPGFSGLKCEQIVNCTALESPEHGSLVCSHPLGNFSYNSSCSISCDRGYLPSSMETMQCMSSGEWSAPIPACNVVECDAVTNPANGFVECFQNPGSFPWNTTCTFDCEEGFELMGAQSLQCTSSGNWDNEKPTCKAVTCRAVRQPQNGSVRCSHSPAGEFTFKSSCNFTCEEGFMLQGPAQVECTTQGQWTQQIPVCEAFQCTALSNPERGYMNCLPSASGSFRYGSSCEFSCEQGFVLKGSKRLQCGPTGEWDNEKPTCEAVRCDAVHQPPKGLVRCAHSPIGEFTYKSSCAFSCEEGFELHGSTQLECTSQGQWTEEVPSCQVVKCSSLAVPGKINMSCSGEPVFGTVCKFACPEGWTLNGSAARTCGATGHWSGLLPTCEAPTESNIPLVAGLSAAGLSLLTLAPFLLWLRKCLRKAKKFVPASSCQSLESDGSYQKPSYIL
Retinoic acid receptor RXR-alpha (Homo sapiens), sequence (P19793 whole entry, looked up, the tested form may be a part): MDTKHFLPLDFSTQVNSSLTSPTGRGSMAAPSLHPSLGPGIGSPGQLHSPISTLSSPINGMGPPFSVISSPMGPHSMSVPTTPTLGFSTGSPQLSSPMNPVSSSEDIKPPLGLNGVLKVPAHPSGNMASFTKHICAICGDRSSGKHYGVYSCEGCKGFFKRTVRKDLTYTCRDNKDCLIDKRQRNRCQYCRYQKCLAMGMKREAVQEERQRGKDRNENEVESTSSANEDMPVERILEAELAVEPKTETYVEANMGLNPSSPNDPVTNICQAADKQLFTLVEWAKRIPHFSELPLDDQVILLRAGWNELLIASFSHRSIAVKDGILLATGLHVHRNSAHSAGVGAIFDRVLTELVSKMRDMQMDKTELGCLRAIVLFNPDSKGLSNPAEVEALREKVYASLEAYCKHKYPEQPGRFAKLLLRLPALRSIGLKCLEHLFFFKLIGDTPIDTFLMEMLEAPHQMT
Nuclear receptor subfamily 1 group I member 2 (Homo sapiens), sequence (O75469 whole entry, looked up, the tested form may be a part): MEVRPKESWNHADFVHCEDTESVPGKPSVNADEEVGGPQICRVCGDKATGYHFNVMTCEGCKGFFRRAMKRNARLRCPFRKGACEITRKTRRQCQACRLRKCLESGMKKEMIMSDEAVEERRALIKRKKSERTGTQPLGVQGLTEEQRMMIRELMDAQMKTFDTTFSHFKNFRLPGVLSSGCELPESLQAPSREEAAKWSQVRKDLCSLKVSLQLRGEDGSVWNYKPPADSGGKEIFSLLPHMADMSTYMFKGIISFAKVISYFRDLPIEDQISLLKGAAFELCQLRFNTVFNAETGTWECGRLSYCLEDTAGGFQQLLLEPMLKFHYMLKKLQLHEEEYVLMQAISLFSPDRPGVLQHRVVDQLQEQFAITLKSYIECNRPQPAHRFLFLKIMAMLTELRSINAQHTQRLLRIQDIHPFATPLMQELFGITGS
human RAR-related Orphan Receptor gamma (RORg), RORC (gene 6097), sequence (P51449 whole entry, looked up, the tested form may be a part): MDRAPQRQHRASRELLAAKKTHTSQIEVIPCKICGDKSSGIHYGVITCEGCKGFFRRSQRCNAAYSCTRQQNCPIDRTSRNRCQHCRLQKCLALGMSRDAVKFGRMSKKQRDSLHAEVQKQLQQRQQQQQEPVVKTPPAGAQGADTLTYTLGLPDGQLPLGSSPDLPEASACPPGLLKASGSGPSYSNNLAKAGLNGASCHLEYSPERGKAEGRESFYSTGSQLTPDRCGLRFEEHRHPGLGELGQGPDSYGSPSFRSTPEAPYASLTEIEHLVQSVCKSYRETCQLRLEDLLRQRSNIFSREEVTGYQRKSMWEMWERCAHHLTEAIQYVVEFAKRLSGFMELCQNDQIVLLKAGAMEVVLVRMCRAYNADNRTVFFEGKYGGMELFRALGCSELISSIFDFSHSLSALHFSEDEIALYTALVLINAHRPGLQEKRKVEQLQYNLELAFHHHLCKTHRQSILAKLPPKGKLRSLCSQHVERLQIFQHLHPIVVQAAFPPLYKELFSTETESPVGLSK
human Thyroid Receptor alpha (THRa1), THRA (gene 7067), sequence (P10827 whole entry, looked up, the tested form may be a part): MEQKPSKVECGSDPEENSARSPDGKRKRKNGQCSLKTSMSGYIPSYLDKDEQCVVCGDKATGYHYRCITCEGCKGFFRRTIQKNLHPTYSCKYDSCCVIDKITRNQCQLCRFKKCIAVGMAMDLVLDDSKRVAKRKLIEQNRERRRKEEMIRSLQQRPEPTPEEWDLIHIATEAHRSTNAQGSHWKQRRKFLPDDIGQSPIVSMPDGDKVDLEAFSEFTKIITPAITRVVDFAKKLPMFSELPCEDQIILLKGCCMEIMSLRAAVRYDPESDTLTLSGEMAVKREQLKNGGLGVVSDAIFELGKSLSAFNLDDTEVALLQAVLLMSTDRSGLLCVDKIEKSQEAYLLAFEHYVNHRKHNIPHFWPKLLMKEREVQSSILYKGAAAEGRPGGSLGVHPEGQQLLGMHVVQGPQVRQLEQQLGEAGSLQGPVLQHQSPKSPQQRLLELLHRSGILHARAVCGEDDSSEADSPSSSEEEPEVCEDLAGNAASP
human Peroxisome Proliferator-activated Receptor delta (PPARd), PPARD (gene 5467), sequence (Q03181 whole entry, looked up, the tested form may be a part): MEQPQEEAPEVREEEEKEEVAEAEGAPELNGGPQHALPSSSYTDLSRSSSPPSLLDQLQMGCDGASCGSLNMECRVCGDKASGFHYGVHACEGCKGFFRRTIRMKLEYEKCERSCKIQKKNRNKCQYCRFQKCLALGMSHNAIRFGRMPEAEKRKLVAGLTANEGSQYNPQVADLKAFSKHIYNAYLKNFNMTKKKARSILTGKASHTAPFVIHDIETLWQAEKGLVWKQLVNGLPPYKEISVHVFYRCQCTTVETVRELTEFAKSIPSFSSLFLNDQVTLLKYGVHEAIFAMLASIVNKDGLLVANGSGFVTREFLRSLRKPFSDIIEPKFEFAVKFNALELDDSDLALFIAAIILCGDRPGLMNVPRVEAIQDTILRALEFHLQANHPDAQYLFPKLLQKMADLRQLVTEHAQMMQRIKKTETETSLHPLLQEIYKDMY
human Retinoid X Receptor beta (RXRb), RXRB (gene 6257), sequence (P28702 whole entry, looked up, the tested form may be a part): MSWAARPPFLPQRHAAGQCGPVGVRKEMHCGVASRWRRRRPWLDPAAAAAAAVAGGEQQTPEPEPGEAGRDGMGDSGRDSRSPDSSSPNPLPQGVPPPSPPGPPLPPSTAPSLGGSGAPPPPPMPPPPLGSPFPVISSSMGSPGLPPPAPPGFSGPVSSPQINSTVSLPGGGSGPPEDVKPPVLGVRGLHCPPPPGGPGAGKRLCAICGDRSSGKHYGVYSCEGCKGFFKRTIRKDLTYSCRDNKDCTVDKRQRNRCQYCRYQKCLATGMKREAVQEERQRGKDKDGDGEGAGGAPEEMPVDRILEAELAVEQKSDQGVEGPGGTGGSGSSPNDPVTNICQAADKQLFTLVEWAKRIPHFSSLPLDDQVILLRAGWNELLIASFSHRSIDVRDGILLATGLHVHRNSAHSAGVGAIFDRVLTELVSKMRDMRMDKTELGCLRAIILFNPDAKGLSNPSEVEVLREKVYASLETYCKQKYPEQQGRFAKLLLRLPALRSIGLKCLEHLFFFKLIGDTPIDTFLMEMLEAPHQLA
Peroxisome proliferator-activated receptor gamma (Homo sapiens), sequence (P37231 whole entry, looked up): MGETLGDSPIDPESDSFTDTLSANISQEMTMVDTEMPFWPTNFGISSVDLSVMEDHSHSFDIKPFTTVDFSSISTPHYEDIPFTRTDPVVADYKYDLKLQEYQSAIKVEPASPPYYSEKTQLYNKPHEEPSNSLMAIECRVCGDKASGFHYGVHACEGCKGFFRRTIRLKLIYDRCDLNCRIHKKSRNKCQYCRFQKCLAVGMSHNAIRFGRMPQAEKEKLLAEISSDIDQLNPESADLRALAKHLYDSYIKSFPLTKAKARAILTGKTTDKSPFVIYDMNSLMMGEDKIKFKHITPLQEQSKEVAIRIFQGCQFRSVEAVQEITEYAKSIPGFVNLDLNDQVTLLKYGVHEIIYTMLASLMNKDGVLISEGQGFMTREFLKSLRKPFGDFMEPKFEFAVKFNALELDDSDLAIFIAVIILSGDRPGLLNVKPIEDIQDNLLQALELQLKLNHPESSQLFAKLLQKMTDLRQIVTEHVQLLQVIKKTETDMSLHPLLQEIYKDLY
human Retinoic Acid Receptor beta (RARb), RARB (gene 5915), sequence (P10826 whole entry, looked up, the tested form may be a part): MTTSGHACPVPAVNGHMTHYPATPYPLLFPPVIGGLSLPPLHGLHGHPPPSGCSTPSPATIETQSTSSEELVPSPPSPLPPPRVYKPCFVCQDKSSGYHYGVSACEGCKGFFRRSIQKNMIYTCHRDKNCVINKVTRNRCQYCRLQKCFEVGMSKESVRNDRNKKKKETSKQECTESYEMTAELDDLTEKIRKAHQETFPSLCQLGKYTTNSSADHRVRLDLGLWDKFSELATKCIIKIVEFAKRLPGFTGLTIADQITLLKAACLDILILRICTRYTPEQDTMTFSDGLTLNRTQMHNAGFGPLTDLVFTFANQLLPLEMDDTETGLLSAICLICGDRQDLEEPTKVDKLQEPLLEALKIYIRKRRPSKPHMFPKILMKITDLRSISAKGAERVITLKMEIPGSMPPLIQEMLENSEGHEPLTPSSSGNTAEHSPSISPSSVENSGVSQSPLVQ
Retinoic acid receptor alpha (Homo sapiens), sequence (P10276 whole entry, looked up, the tested form may be a part): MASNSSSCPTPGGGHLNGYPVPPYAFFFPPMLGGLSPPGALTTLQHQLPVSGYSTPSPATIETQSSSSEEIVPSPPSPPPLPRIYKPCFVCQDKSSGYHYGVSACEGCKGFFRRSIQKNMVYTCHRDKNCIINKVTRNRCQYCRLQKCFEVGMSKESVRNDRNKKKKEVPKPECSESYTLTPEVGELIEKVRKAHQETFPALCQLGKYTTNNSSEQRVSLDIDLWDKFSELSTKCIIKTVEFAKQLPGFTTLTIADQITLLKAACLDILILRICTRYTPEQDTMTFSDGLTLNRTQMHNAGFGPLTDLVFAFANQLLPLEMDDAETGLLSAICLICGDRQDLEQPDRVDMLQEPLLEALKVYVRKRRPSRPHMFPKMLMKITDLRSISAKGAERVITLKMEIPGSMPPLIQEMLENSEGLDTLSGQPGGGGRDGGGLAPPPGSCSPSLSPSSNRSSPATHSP

The AC50 is the concentration giving half of the maximal activity seen. Take `CCCOCC(=Nc1ccc(Cl)cc1C(F)(F)F)n1ccnc1`: the half-maximal activity concentration (AC50) in [1] is 33.6 µM (active); in [2] it was 34.4 µM (active); in [3], 29.7 µM (active); in [5], 1.1 µM (active); in [6], 33.4 µM (active); in assay [7] it was 1.36 µM (active). The AC50 was 30.2 µM (active) in assay [12]; 33.5 µM (active) in assay [13]; 30.2 µM (active) in assay [14]; 24.9 µM (active) in assay [15]; 26.8 µM (active) in assay [16]. Moreover, the result in assay [4], in [8], in assay [9], in [10] and in assay [11] was inactive.
Regarding `O=c1ccc(=O)[nH][nH]1`, the outcome in assay [1], in [2], in assay [6], in [7], in assay [8] and in assay [17] was inactive. For the same compound, the result in assay [10], in assay [11], in assay [18], in [12], in assay [14] and in [15] was inactive. The outcome in assay [16] was inactive.
For the compound `CCCOc1nn(C(=O)NS(=O)(=O)c2ccccc2C(=O)OC)c(=O)n1C`, the AC50 in assay [1] was 1.09 µM (active). Further, the result in assay [2], in assay [6], in [7], in [8], in [9] and in assay [10] was inactive. In addition, the result in assay [18], in [12], in [14], in [15] and in [16] was inactive.
For `CNC(=O)Oc1cccc2c1OC(C)(C)O2`, the AC50 was 28.5 µM (active) in [1], 20 µM (active) in assay [2], 27.3 µM (active) in [12] and 28.6 µM (active) in assay [16]. The compound was classed as inactive in assay [19], in assay [6], in [7], in [8], in [11] and in assay [14]. Moreover, in assay [15], the result was inactive.
In the case of `CN(C)C(=O)Nc1cccc(C(F)(F)F)c1`, the outcome in [1], in assay [2], in assay [3], in assay [4], in [5] and in assay [6] was inactive. Further, the call in [7], in assay [8], in [10], in assay [12], in assay [14] and in [15] was inactive. Also, the outcome in [16] was inactive.
As for `CCC(=NOC/C=C/Cl)C1=C(O)CC(C2CCOCC2)CC1=O` (stereo unspecified), the outcome in assay [1], in assay [2], in assay [19], in assay [6], in assay [7] and in assay [8] was inactive. The compound was called inactive in assay [17], in assay [10], in assay [11], in [18], in [12] and in [14]. The result in assay [15] and in assay [16] was inactive.
Turning to `CCNc1nc(Cl)nc(NC(C)(C)C#N)n1`, the outcome in assay [1], in assay [2], in [19], in [6], in [7] and in assay [17] was inactive. Moreover, the outcome in assay [10], in [11], in assay [12], in assay [14], in [15] and in assay [16] was inactive.
On to `CNC(=O)ON=C(SC)C(=O)N(C)C`, for which the result in [1], in assay [2], in assay [19], in assay [6], in assay [7] and in assay [11] was inactive. The result in assay [12], in assay [14], in [15] and in [16] was inactive.
